Assay results: PubChem BioAssay (NCI)
About 79,000 compounds went through this panel and 15% of them were active in at least one assay; those are over-represented in the sample as a whole. Active and inactive are the calls of the source. Rule as the data show it: active = growth inhibition above about 70%; inactive = the rest.

Tests used:
[1] = NCI Yeast Anticancer Drug Screen. Data for the rad52 strain (AID 147);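 also: 0% = growth of vehicle-treated control cultures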; settings: S. cerevisiae rad52 mutant growth inhibition, hits give high values
Procedure, shortened: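 The repair-mutant yeast strain was incubated with compounds, then growth was read and inhibition derived relative to vehicle.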

[2] = NCI Yeast Anticancer Drug Screen. Data for the wt1 strain (AID 149);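 also: 0% = growth of vehicle-treated wt1 cultures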; settings: S. cerevisiae wt1 strain (SPY 50644) growth inhibition, hits give high values
Procedure, shortened: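 The wt1 strain was treated with compounds, and growth was compared with vehicle-treated cultures to give inhibition.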

[3] = NCI Yeast Anticancer Drug Screen. Data for the rad50EPP+ strain (AID 151);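 also: 0% = growth of vehicle-treated control cultures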; settings: S. cerevisiae rad50 mutant strain, hits give high values
Procedure, shortened: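 Vehicle-normalised growth inhibition; rad50EPP+ yeast strain, altered in DNA damage repair, compound-treated.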

[4] = NCI Yeast Anticancer Drug Screen. Data for the mgt1 strain (AID 153); settings: S. cerevisiae mgt1 mutant growth inhibition, hits give high values
Procedure, shortened: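 Vehicle-normalized growth inhibition is determined in mgt1 yeast, a strain selected for a defined alteration in DNA repair or cell cycle control.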

[5] = NCI Yeast Anticancer Drug Screen. Data for the rad50 strain (AID 155);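 also: 0% = growth of vehicle-only cultures of the same strain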; settings: S. cerevisiae rad50 strain growth inhibition, hits give high values
Procedure, shortened: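 Cells are treated with compound, grown, and their growth is then scored against vehicle-only cultures of the same repair-deficient yeast strain.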

[6] = NCI Yeast Anticancer Drug Screen. Data for the mec2-1 strain (AID 157); settings: S. cerevisiae mec2-1 strain, hits give high values
Procedure, shortened: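 Mutant yeast (mec2-1) grown with compound; growth inhibition relative to vehicle control reported.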

[7] = NCI Yeast Anticancer Drug Screen. Data for the rad14 strain (AID 159);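 also: 0% = growth of vehicle-treated control cultures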; settings: S. cerevisiae rad14 strain growth inhibition, hits give high values
Procedure, shortened: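 Readout: yeast growth inhibition, referenced to vehicle-only cultures. Strain bears a defined alteration in DNA damage repair.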

[8] = NCI Yeast Anticancer Drug Screen. Data for the sgs1 mgt1 strain (AID 161);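 also: 0% = growth of cultures given vehicle only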; settings: S. cerevisiae sgs1 mgt1 strain, hits give high values
Procedure, shortened: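 Yeast cells carrying a defined DNA-repair defect were exposed to test compounds. Growth inhibition was measured relative to vehicle-treated controls.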

[9] = NCI Yeast Anticancer Drug Screen. Data for the CLN2oe strain (AID 163);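 also: 0% = growth of vehicle-only control cultures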; settings: S. cerevisiae CLN2oe strain, hits give high values
Procedure, shortened: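 Compounds are applied to yeast harbouring a defined cell-cycle control change; reduced growth compared with vehicle-treated controls gives the value.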

[10] = NCI Yeast Anticancer Drug Screen. Data for the cln2 rad14 strain (AID 165);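 also: 0% = growth equal to vehicle treated cultures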; settings: S. cerevisiae cln2 rad14 strain, hits give high values
Procedure, shortened: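 Readout is yeast growth inhibition versus vehicle-treated controls, using a strain with cln2 and rad14 alterations exposed to compound.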

[11] = NCI Yeast Anticancer Drug Screen. Data for the bub3 strain (AID 167); settings: S. cerevisiae bub3 mutant strain, hits give high values
Procedure, shortened: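 Part of a panel of yeast mutants defective in DNA damage repair or cell cycle regulation. Each strain is grown with compound, and inhibition is calculated relative to solvent-treated cultures.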

[12] = NCI Yeast Anticancer Drug Screen. Data for the wt2 strain (AID 169);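 also: 0% = growth of vehicle-treated yeast cultures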; settings: S. cerevisiae wt2 strain growth inhibition, hits give high values
Procedure, shortened: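 Against vehicle-treated controls, the growth of yeast exposed to each compound was compared, and the inhibition was recorded.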

[13] = NCI Yeast Anticancer Drug Screen. Data for the mlh1 strain (AID 171);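 also: 0% = growth of vehicle-treated control cultures of the same strain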; settings: S. cerevisiae mlh1 strain growth inhibition, hits give high values
Procedure, shortened: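 Measured: yeast growth. Reference: vehicle-treated controls. Organism: strain with a defined alteration affecting DNA damage repair or cell cycle control, treated with compound.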

[14] = NCI Yeast Anticancer Drug Screen. Data for the sgs1 strain (AID 173);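 also: 0% = growth of vehicle-only control cultures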; settings: S. cerevisiae sgs1 mutant, hits give high values
Procedure, shortened: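 Each compound was added to cultures of the altered yeast strain. Growth was recorded, and inhibition was derived by comparison with vehicle controls.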

[15] = NCI Yeast Anticancer Drug Screen. Data for the mlh1 rad18 strain (AID 175); settings: S. cerevisiae mlh1 rad18 strain growth inhibition, hits give high values
Procedure, shortened: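 Genetically defined yeast (DNA repair-deficient) exposed to compounds; growth inhibition determined relative to vehicle.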

[16] = NCI Yeast Anticancer Drug Screen. Data for the rad18 strain (AID 177); settings: S. cerevisiae rad18 mutant growth inhibition, hits give high values
Procedure, shortened: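 Vehicle-treated cultures served as the baseline for scoring compound-induced growth inhibition in DNA-repair-mutant yeast.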

[17] = at 5.0 µM (retest, dose inferred, filed as 0.5)
[18] = at 50.0 µM (retest, dose inferred, filed as 5.0)

Measured: growth inhibition

CC(=O)[C@]1(O)Cc2c(O)c3c(c(O)c2[C@@H](OC2CC(N)C(O)C(C)O2)C1)C(=O)c1c(OCc2ccccc2)cccc1C3=O (some centres not stated)
inactive: [1]; at 1.2 µM 21% | [1]; at 3.7 µM 40% | [1]; at 11.0 µM 59% | [2]; at 1.2 µM -9% | [2]; at 3.7 µM -4% | [2]; at 11.0 µM 5% | [2]; at 33.0 µM -4% | [2]; at 100.0 µM 7% | [3]; at 1.2 µM 18% | [3]; at 3.7 µM 21% | [3]; at 11.0 µM 28% | [3]; at 33.0 µM 46% | [3]; at 100.0 µM 65% | [4]; at 1.2 µM -2% | [4]; at 3.7 µM 8% | [4]; at 11.0 µM 5% | [4]; at 33.0 µM 14% | [4]; at 100.0 µM 43% | [5]; at 1.2 µM 14% | [5]; at 3.7 µM 24% | [5]; [17] 9% | [5]; at 11.0 µM 44% | [6]; at 1.2 µM 4% | [6]; at 3.7 µM -10% | [6]; [17] -9% | [6]; at 11.0 µM -1% | [6]; at 33.0 µM 2% | [6]; [18] 24% | [6]; at 50.0 µM 12.4% | [6]; at 100.0 µM 28% | [7]; at 1.2 µM 7% | [7]; at 3.7 µM 18% | [7]; at 11.0 µM 18% | [7]; at 33.0 µM 27% | [7]; at 100.0 µM 51% | [8]; [17] 11% | [8]; [18] 46% | [8]; at 50.0 µM 9.95% | [9]; at 1.2 µM 5% | [9]; at 3.7 µM 16% | [9]; at 11.0 µM 27% | [9]; at 33.0 µM 30% | [9]; at 100.0 µM 31% | [10]; [17] 4% | [10]; [18] 35% | [10]; at 50.0 µM -1.65% | [11]; at 1.2 µM -2% | [11]; at 3.7 µM 1% | [11]; [17] 10% | [11]; at 11.0 µM 5% | [11]; at 33.0 µM 18% | [11]; [18] 36% | [11]; at 50.0 µM 17.4% | [11]; at 100.0 µM 33% | [12]; at 1.2 µM -69% | [12]; at 3.7 µM -65% | [12]; at 11.0 µM -53% | [12]; at 33.0 µM -16% | [13]; at 1.2 µM -2% | [13]; at 3.7 µM -1% | [13]; at 11.0 µM 6% | [13]; at 33.0 µM 23% | [13]; at 100.0 µM 61% | [14]; at 1.2 µM 8% | [14]; at 3.7 µM 4% | [14]; at 11.0 µM 22% | [14]; at 33.0 µM 19% | [14]; at 100.0 µM 53% | [15]; [17] -4% | [15]; [18] 46% | [16]; at 1.2 µM 2% | [16]; at 3.7 µM 7% | [16]; at 11.0 µM 9% | [16]; at 33.0 µM 20% | [16]; at 100.0 µM 55%
active: [1]; at 33.0 µM 79% | [1]; at 100.0 µM 94% | [5]; at 33.0 µM 71% | [5]; [18] 83% | [5]; at 50.0 µM 72.8% | [5]; at 100.0 µM 92% | [12]; at 100.0 µM 92%
